Measurements taken from PubChem BioAssay (NCI).
Compounds without any hit were thinned out: in the full panel of roughly 79,000, 15% have a hit. Cut-off read from the data, not from the text of the source: active = growth inhibition above about 70%; inactive = the rest.

Key:
[1] = NCI Yeast Anticancer Drug Screen. Data for the wt1 strain (AID 149);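 note: 0% = growth of vehicle-treated wt1 cultures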; conditions: S. cerevisiae wt1 strain (SPY 50644) growth inhibition, stronger effect = higher value
How it was run: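 Readout: yeast growth inhibition, normalised to vehicle controls, in the wt1 strain exposed to test compounds.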

[2] = NCI Yeast Anticancer Drug Screen. Data for the rad50EPP+ strain (AID 151);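 note: 0% = growth of vehicle-treated control cultures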; conditions: S. cerevisiae rad50 mutant strain, stronger effect = higher value
How it was run: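 Compounds were applied to the rad50EPP+ yeast strain, which bears a defined DNA repair alteration, and growth inhibition was determined relative to vehicle-treated cultures.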

[3] = NCI Yeast Anticancer Drug Screen. Data for the mgt1 strain (AID 153); conditions: S. cerevisiae mgt1 mutant growth inhibition, stronger effect = higher value
How it was run: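 Strain: mgt1 yeast, one of a set carrying defined DNA damage repair or cell cycle control alterations. Compound-treated growth compared with vehicle.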

[4] = NCI Yeast Anticancer Drug Screen. Data for the rad50 strain (AID 155);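 note: 0% = growth of vehicle-only cultures of the same strain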; conditions: S. cerevisiae rad50 strain growth inhibition, stronger effect = higher value
How it was run: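 Compounds were tested on a yeast strain with an engineered DNA damage repair alteration; the reported value is growth inhibition normalised to vehicle treatment.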

[5] = NCI Yeast Anticancer Drug Screen. Data for the mec2-1 strain (AID 157); conditions: S. cerevisiae mec2-1 strain, stronger effect = higher value
How it was run: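 Strain: mec2-1 (DNA repair/cell cycle alteration). Compound exposure, then growth measured; inhibition expressed relative to vehicle.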

[6] = NCI Yeast Anticancer Drug Screen. Data for the rad14 strain (AID 159);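 note: 0% = growth of vehicle-treated control cultures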; conditions: S. cerevisiae rad14 strain growth inhibition, stronger effect = higher value
How it was run: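 Compound-treated yeast with a defined DNA-repair lesion; growth inhibition normalised to vehicle-treated cultures.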

[7] = NCI Yeast Anticancer Drug Screen. Data for the sgs1 mgt1 strain (AID 161);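 note: 0% = growth of cultures given vehicle only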; conditions: S. cerevisiae sgs1 mgt1 strain, stronger effect = higher value
How it was run: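 Mutant yeast exposed to compound; growth scored against vehicle-only wells.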

[8] = NCI Yeast Anticancer Drug Screen. Data for the CLN2oe strain (AID 163);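 note: 0% = growth of vehicle-only control cultures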; conditions: S. cerevisiae CLN2oe strain, stronger effect = higher value
How it was run: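 Growth of a genetically modified yeast strain is measured after compound exposure and compared with cultures given vehicle alone.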

[9] = NCI Yeast Anticancer Drug Screen. Data for the cln2 rad14 strain (AID 165);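 note: 0% = growth equal to vehicle treated cultures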; conditions: S. cerevisiae cln2 rad14 strain, stronger effect = higher value
How it was run: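 Compounds are applied to the cln2 rad14 yeast strain, and growth is then compared with that of vehicle-treated cultures to give inhibition.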

[10] = NCI Yeast Anticancer Drug Screen. Data for the bub3 strain (AID 167); conditions: S. cerevisiae bub3 mutant strain, stronger effect = higher value
How it was run: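 Growth of a checkpoint-deficient yeast mutant is measured after compound exposure. Values represent inhibition relative to vehicle.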

[11] = NCI Yeast Anticancer Drug Screen. Data for the wt2 strain (AID 169);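 note: 0% = growth of vehicle-treated yeast cultures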; conditions: S. cerevisiae wt2 strain growth inhibition, stronger effect = higher value
How it was run: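 This strain belongs to a panel of yeast strains with defined genetic alterations in DNA damage repair or cell cycle control. Compounds are applied, and growth inhibition is measured against vehicle-treated cultures.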

[12] = NCI Yeast Anticancer Drug Screen. Data for the mlh1 strain (AID 171);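 note: 0% = growth of vehicle-treated control cultures of the same strain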; conditions: S. cerevisiae mlh1 strain growth inhibition, stronger effect = higher value
How it was run: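 Growth of the mutant yeast strain after compound exposure, expressed as inhibition relative to vehicle-only controls.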

[13] = NCI Yeast Anticancer Drug Screen. Data for the sgs1 strain (AID 173);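 note: 0% = growth of vehicle-only control cultures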; conditions: S. cerevisiae sgs1 mutant, stronger effect = higher value
How it was run: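 Growth of a yeast strain bearing a defined genetic alteration is measured after compound treatment. Inhibition is expressed relative to vehicle-only controls.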

[14] = NCI Yeast Anticancer Drug Screen. Data for the mlh1 rad18 strain (AID 175); conditions: S. cerevisiae mlh1 rad18 strain growth inhibition, stronger effect = higher value
How it was run: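 Read-out is yeast growth inhibition, calculated against vehicle-only controls. The compound was applied to a strain engineered with DNA damage repair alterations.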

[15] = NCI Yeast Anticancer Drug Screen. Data for the rad18 strain (AID 177); conditions: S. cerevisiae rad18 mutant growth inhibition, stronger effect = higher value
How it was run: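 Growth of the mutant yeast strain after compound exposure, normalised to vehicle-only cultures.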

[16] = at 5.0 µM (retest, dose inferred, filed as 0.5)
[17] = at 50.0 µM (retest, dose inferred, filed as 5.0)

Measured: growth inhibition

CCN(CC)CCNc1ccc2ncn3c4cc(OC)c(OC)c(=O)c4c(O)c1c23
inactive: [1]; at 1.2 µM -82% | [1]; at 3.7 µM 1% | [1]; at 11.0 µM 2% | [1]; at 33.0 µM 4% | [1]; at 100.0 µM 6% | [2]; at 1.2 µM 1% | [2]; at 3.7 µM 3% | [2]; at 11.0 µM 11% | [2]; at 33.0 µM 20% | [2]; at 100.0 µM 26% | [3]; at 1.2 µM 1% | [3]; at 3.7 µM 2% | [3]; at 11.0 µM 3% | [3]; at 33.0 µM 4% | [3]; at 100.0 µM 7% | [4]; at 1.2 µM 5% | [4]; at 3.7 µM 15% | [4]; [16] 2% | [4]; at 11.0 µM 30% | [4]; at 33.0 µM 46% | [4]; [17] -3% | [4]; at 50.0 µM 65.5% | [4]; at 100.0 µM 66% | [5]; at 1.2 µM -2% | [5]; at 3.7 µM -1% | [5]; [16] -3% | [5]; at 11.0 µM 0% | [5]; at 33.0 µM 8% | [5]; [17] -12% | [5]; at 50.0 µM 23.5% | [5]; at 100.0 µM 11% | [6]; at 1.2 µM -1% | [6]; at 3.7 µM 0% | [6]; at 11.0 µM 5% | [6]; at 33.0 µM 4% | [6]; at 100.0 µM 8% | [7]; [16] 10% | [7]; [17] 17% | [7]; at 50.0 µM 12.8% | [8]; at 1.2 µM -6% | [8]; at 3.7 µM -4% | [8]; at 11.0 µM 0% | [8]; at 33.0 µM -2% | [8]; at 100.0 µM 5% | [9]; [16] -5% | [9]; [17] 48% | [9]; at 50.0 µM 26.4% | [10]; at 1.2 µM -1% | [10]; at 3.7 µM -3% | [10]; [16] 11% | [10]; at 11.0 µM 0% | [10]; at 33.0 µM -2% | [10]; [17] 16% | [10]; at 50.0 µM 11.8% | [10]; at 100.0 µM 4% | [11]; at 1.2 µM -3% | [11]; at 3.7 µM 0% | [11]; at 11.0 µM 1% | [11]; at 33.0 µM 1% | [11]; at 100.0 µM 2% | [12]; at 1.2 µM -1% | [12]; at 3.7 µM 0% | [12]; at 11.0 µM 1% | [12]; at 33.0 µM 3% | [12]; at 100.0 µM 7% | [13]; at 1.2 µM 0% | [13]; at 3.7 µM 5% | [13]; at 11.0 µM 3% | [13]; at 33.0 µM 4% | [13]; at 100.0 µM 5% | [14]; [16] 38% | [14]; [17] -10% | [14]; at 50.0 µM 20.3% | [15]; at 1.2 µM -4% | [15]; at 3.7 µM -1% | [15]; at 11.0 µM 5% | [15]; at 33.0 µM -7% | [15]; at 100.0 µM 1%

CC(=O)OCC1OC2OC(=O)NC2C(OC(C)=O)C1OC(C)=O (stereo unspecified)
inactive: [1]; at 1.2 µM -3% | [1]; at 3.7 µM -3% | [1]; at 11.0 µM -2% | [1]; at 33.0 µM -2% | [1]; at 100.0 µM -1% | [2]; at 1.2 µM -4% | [2]; at 3.7 µM 0% | [2]; at 11.0 µM -1% | [2]; at 33.0 µM -5% | [2]; at 100.0 µM -8% | [3]; at 1.2 µM -1% | [3]; at 3.7 µM -1% | [3]; at 11.0 µM 1% | [3]; at 33.0 µM -4% | [3]; at 100.0 µM -35% | [4]; at 1.2 µM -5% | [4]; at 3.7 µM -1% | [4]; [16] 5% | [4]; at 11.0 µM 0% | [4]; at 33.0 µM -1% | [4]; [17] -1% | [4]; at 50.0 µM 5.15% | [4]; at 100.0 µM 0% | [5]; at 1.2 µM -2% | [5]; at 3.7 µM -2% | [5]; [16] -7% | [5]; at 11.0 µM -1% | [5]; at 33.0 µM -1% | [5]; [17] 3% | [5]; at 50.0 µM 10.9% | [5]; at 100.0 µM 0% | [6]; at 1.2 µM -2% | [6]; at 3.7 µM -1% | [6]; at 11.0 µM -3% | [6]; at 33.0 µM 2% | [6]; at 100.0 µM 2% | [7]; [16] 2% | [7]; [17] 15% | [7]; at 50.0 µM -17.1% | [8]; at 1.2 µM -3% | [8]; at 3.7 µM 2% | [8]; at 11.0 µM -1% | [8]; at 33.0 µM -4% | [8]; at 100.0 µM 0% | [9]; [16] -21% | [9]; [17] 44% | [9]; at 50.0 µM -15.3% | [10]; at 1.2 µM 13% | [10]; at 3.7 µM 2% | [10]; [16] 3% | [10]; at 11.0 µM -2% | [10]; at 33.0 µM 1% | [10]; [17] 3% | [10]; at 50.0 µM -9.2% | [10]; at 100.0 µM -4% | [11]; at 1.2 µM -3% | [11]; at 3.7 µM -3% | [11]; at 11.0 µM -3% | [11]; at 33.0 µM -4% | [11]; at 100.0 µM -1% | [12]; at 1.2 µM -2% | [12]; at 3.7 µM -3% | [12]; at 11.0 µM -2% | [12]; at 33.0 µM -1% | [12]; at 100.0 µM 0% | [13]; at 1.2 µM -3% | [13]; at 3.7 µM -3% | [13]; at 11.0 µM -2% | [13]; at 33.0 µM -1% | [13]; at 100.0 µM 0% | [14]; [16] -9% | [14]; [17] 5% | [14]; at 50.0 µM -7.3% | [15]; at 1.2 µM -3% | [15]; at 3.7 µM -1% | [15]; at 11.0 µM 0% | [15]; at 33.0 µM -3% | [15]; at 100.0 µM -2%
